The results in this text go back to PubChem BioAssay (NCI).

Experiment [1] can be described thus: NCI Yeast Anticancer Drug Screen. Data for the rad50 strain (AID 155).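 Further: 0% = growth of vehicle-only cultures of the same strain.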 The following applies: S. cerevisiae rad50 strain growth inhibition, stronger effect = higher value. The method in brief:
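Inhibition values express reduced yeast growth in compound-treated cultures relative to vehicle-treated controls.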

Experiment [2] in a line: NCI Yeast Anticancer Drug Screen. Data for the mec2-1 strain (AID 157). The following applies: S. cerevisiae mec2-1 strain, stronger effect = higher value. The method, boiled down:
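Growth inhibition is read against vehicle-treated controls after compound exposure of the mec2-1 yeast strain, which is defective in DNA damage repair or cell cycle control.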

The nature of experiment [3]: NCI Yeast Anticancer Drug Screen. Data for the sgs1 mgt1 strain (AID 161).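 Further: 0% = growth of cultures given vehicle only.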 The following applies: S. cerevisiae sgs1 mgt1 strain, stronger effect = higher value. The method, boiled down: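 Percent growth inhibition was derived by comparing compound-exposed mutant yeast with vehicle-exposed cultures. The strain carries alterations in DNA damage repair.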
Experiment [4] in a line: NCI Yeast Anticancer Drug Screen. Data for the cln2 rad14 strain (AID 165).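 Further: 0% = growth equal to vehicle treated cultures.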 Particulars: S. cerevisiae cln2 rad14 strain, stronger effect = higher value. The method, boiled down:
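Growth inhibition, relative to vehicle-treated controls, is the read-out. The test organism is a yeast strain with defined genetic alterations, cln2 rad14.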

Experiment [5] can be described thus: NCI Yeast Anticancer Drug Screen. Data for the bub3 strain (AID 167). The following applies: S. cerevisiae bub3 mutant strain, stronger effect = higher value. The method in brief: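 Steps: expose the mutant yeast strain to compound; grow alongside vehicle-treated cultures; measure growth; express inhibition against the vehicle cultures.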
Experiment [6] in a line: NCI Yeast Anticancer Drug Screen. Data for the mlh1 rad18 strain (AID 175). The following applies: S. cerevisiae mlh1 rad18 strain growth inhibition, stronger effect = higher value. The method in brief:
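Cells of a genetically altered yeast strain, deficient in DNA damage repair, were treated with compound. Their growth was then compared with that of vehicle-treated cultures to give inhibition.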

The mark [7] stands for this setting: at 5.0 µM (retest, dose inferred, filed as 0.5).
The mark [8] stands for this setting: at 50.0 µM (retest, dose inferred, filed as 5.0).

The panel holds about 79,000 compounds, 15% with a hit somewhere; the sample as a whole holds those more often. Unmarked numbers belong to inactive results. Calls of active or inactive are those of the source. No stated cut-off is given here; in the data, active means growth inhibition above about 70%; inactive means the rest.

As to `CCOC(=O)c1ccc(N(CCC(O)CN=[N+]=[N-])S(=O)(=O)c2ccc(C)cc2)cc1` (stereo not given), the growth inhibition in experiment [1] (setting [7]) is 9%; in experiment [1] (setting [8]), 66%; in experiment [1] (at 50.0 µM) it was 57%; in experiment [2] (setting [7]) it was 11%; in experiment [2] (setting [8]) it was 23%; in experiment [2] (at 50.0 µM) it was 19.4%. Moreover, the growth inhibition in experiment [3] (setting [7]) was 18%; in experiment [3] (setting [8]) it was 63%; in experiment [3] (at 50.0 µM) it was 53.4%; in experiment [4] (setting [7]), 0%; in experiment [4] (setting [8]), 3%; in experiment [4] (at 50.0 µM) it was 40.6%. Besides, the growth inhibition was -4% in experiment [5] (setting [7]); 49% in experiment [5] (setting [8]); 5.9% in experiment [5] (at 50.0 µM); 29% in experiment [6] (setting [7]); 84% (active) in experiment [6] (setting [8]); 55.1% in experiment [6] (at 50.0 µM).
`S=C(NCCc1ccccn1)N/N=C/c1ccccn1`: the growth inhibition was 10% in experiment [1] (setting [7]); 99% (active) in experiment [1] (setting [8]); 76.5% (active) in experiment [1] (at 50.0 µM); -1% in experiment [2] (setting [7]); 99% (active) in experiment [2] (setting [8]); 84.9% (active) in experiment [2] (at 50.0 µM). The growth inhibition in experiment [3] (setting [7]) is 7%; in experiment [3] (setting [8]), 98% (active); in experiment [3] (at 50.0 µM) it was 88.3% (active); in experiment [4] (setting [7]) it was -3%; in experiment [4] (setting [8]), 97% (active); in experiment [4] (at 50.0 µM), 89.8% (active). Also, the growth inhibition was -17% in experiment [5] (setting [7]); 99% (active) in experiment [5] (setting [8]); 90.4% (active) in experiment [5] (at 50.0 µM); 28% in experiment [6] (setting [7]); 99% (active) in experiment [6] (setting [8]); 91.5% (active) in experiment [6] (at 50.0 µM).
Regarding `CNC(=S)N/N=C(\C=N\NC(=S)NC)c1ccccc1`, the growth inhibition is 7% in experiment [1] (setting [7]); 32% in experiment [1] (setting [8]); 74.7% (active) in experiment [1] (at 50.0 µM); -14% in experiment [2] (setting [7]); 35% in experiment [2] (setting [8]); 37% in experiment [2] (at 50.0 µM). The growth inhibition is 3% in experiment [3] (setting [7]); 37% in experiment [3] (setting [8]); 82.4% (active) in experiment [3] (at 50.0 µM); 9% in experiment [4] (setting [7]); 30% in experiment [4] (setting [8]); 37.8% in experiment [4] (at 50.0 µM). For the same compound, the growth inhibition is -1% in experiment [5] (setting [7]); 25% in experiment [5] (setting [8]); 59.5% in experiment [5] (at 50.0 µM); 0% in experiment [6] (setting [7]); 44% in experiment [6] (setting [8]); 66.8% in experiment [6] (at 50.0 µM).
Take `CCC(=O)/C(=C\c1ccccc1)C(=O)C(C)CN(C)C` (stereo not given): the growth inhibition in experiment [1] (setting [7]) is 9%; in experiment [1] (setting [8]), 23%; in experiment [1] (at 50.0 µM) it was 7%; in experiment [2] (setting [7]), 13%; in experiment [2] (setting [8]), 16%; in experiment [2] (at 50.0 µM), 17.6%. Besides, the growth inhibition in experiment [3] (setting [7]) was 12%; in experiment [3] (setting [8]) it was 16%; in experiment [3] (at 50.0 µM), 26.6%; in experiment [4] (setting [7]) it was 20%; in experiment [4] (setting [8]), 25%; in experiment [4] (at 50.0 µM), 25.8%. Further, the growth inhibition in experiment [5] (setting [7]) is 10%; in experiment [5] (setting [8]), 15%; in experiment [5] (at 50.0 µM) it was 33.8%; in experiment [6] (setting [7]), 16%; in experiment [6] (setting [8]), 24%; in experiment [6] (at 50.0 µM) it was 51.8%.
Take `O=C(c1ccccc1)N(c1ccccc1)c1ccc2ccccc2c1`: the growth inhibition in experiment [1] (setting [7]) is -3%; in experiment [1] (setting [8]), 16%; in experiment [1] (at 50.0 µM), 5.8%; in experiment [2] (setting [7]), -3%; in experiment [2] (setting [8]), 21%; in experiment [2] (at 50.0 µM) it was -6.1%. Also, the growth inhibition in experiment [3] (setting [7]) was -5%; in experiment [3] (setting [8]) it was 77% (active); in experiment [3] (at 50.0 µM), 12%; in experiment [4] (setting [7]), -35%; in experiment [4] (setting [8]), 30%; in experiment [4] (at 50.0 µM) it was 12.3%. Also, the growth inhibition was 13% in experiment [5] (setting [7]); 67% in experiment [5] (setting [8]); 21.8% in experiment [5] (at 50.0 µM); -12% in experiment [6] (setting [7]); 67% in experiment [6] (setting [8]); -1.8% in experiment [6] (at 50.0 µM).
Regarding `O=C1OC(=O)c2cccc3cccc1c23`, the growth inhibition is 51% in experiment [1] (setting [7]); 99% (active) in experiment [1] (setting [8]); 98.8% (active) in experiment [1] (at 50.0 µM); 35% in experiment [2] (setting [7]); 99% (active) in experiment [2] (setting [8]); 99.1% (active) in experiment [2] (at 50.0 µM). For the same compound, the growth inhibition in experiment [3] (setting [7]) is 19%; in experiment [3] (setting [8]), 99% (active); in experiment [3] (at 50.0 µM), 98.5% (active); in experiment [4] (setting [7]) it was 23%; in experiment [4] (setting [8]), 99% (active); in experiment [4] (at 50.0 µM), 98.5% (active). Further, the growth inhibition in experiment [5] (setting [7]) is 58%; in experiment [5] (setting [8]) it was 99% (active); in experiment [5] (at 50.0 µM) it was 99.5% (active); in experiment [6] (setting [7]), 57%; in experiment [6] (setting [8]), 99% (active); in experiment [6] (at 50.0 µM), 98.4% (active).
Take `CCCCC1(C(O)CC)Sc2ccccc2N1C` (stereo not given): the growth inhibition in experiment [1] (setting [7]) is -7%; in experiment [1] (setting [8]) it was 24%; in experiment [1] (at 50.0 µM), 31.8%; in experiment [2] (setting [7]), 2%; in experiment [2] (setting [8]), 82% (active); in experiment [2] (at 50.0 µM), 41.5%. For the same compound, the growth inhibition in experiment [3] (setting [7]) was -2%; in experiment [3] (setting [8]), 83% (active); in experiment [3] (at 50.0 µM), 50.6%; in experiment [4] (setting [7]), 1%; in experiment [4] (setting [8]), 36%; in experiment [4] (at 50.0 µM) it was 65.9%. For the same compound, the growth inhibition in experiment [5] (setting [7]) is -14%; in experiment [5] (setting [8]), 67%; in experiment [5] (at 50.0 µM), 61.6%; in experiment [6] (setting [7]) it was -12%; in experiment [6] (setting [8]), 90% (active); in experiment [6] (at 50.0 µM) it was 56%.
Consider `C=CS(=O)(=O)c1ccc(Cl)cc1`, for which the growth inhibition in experiment [1] (setting [7]) is -116%; in experiment [1] (setting [8]), 97% (active); in experiment [1] (at 50.0 µM), 99.7% (active); in experiment [2] (setting [7]), -19%; in experiment [2] (setting [8]), 98% (active); in experiment [2] (at 50.0 µM), 99.7% (active). The growth inhibition in experiment [3] (setting [7]) was -23%; in experiment [3] (setting [8]), 98% (active); in experiment [3] (at 50.0 µM), 99.2% (active); in experiment [4] (setting [7]), -42%; in experiment [4] (setting [8]), 98% (active); in experiment [4] (at 50.0 µM) it was 99.1% (active). Further, the growth inhibition was -34% in experiment [5] (setting [7]); 98% (active) in experiment [5] (setting [8]); 99.4% (active) in experiment [5] (at 50.0 µM); -73% in experiment [6] (setting [7]); 97% (active) in experiment [6] (setting [8]); 99% (active) in experiment [6] (at 50.0 µM).
For the compound `c1ccc2c(c1)oc1cc3c(cc12)CCCN3`, the growth inhibition in experiment [1] (setting [7]) is 18%; in experiment [1] (setting [8]) it was 97% (active); in experiment [1] (at 50.0 µM), 91.7% (active); in experiment [2] (setting [7]) it was 19%; in experiment [2] (setting [8]), 98% (active); in experiment [2] (at 50.0 µM), 10.3%. In addition, the growth inhibition was 7% in experiment [3] (setting [7]); 98% (active) in experiment [3] (setting [8]); 74.7% (active) in experiment [3] (at 50.0 µM); 3% in experiment [4] (setting [7]); 97% (active) in experiment [4] (setting [8]); 4.4% in experiment [4] (at 50.0 µM). Further, the growth inhibition in experiment [5] (setting [7]) is 19%; in experiment [5] (setting [8]), 98% (active); in experiment [5] (at 50.0 µM), 77.7% (active); in experiment [6] (setting [7]), 18%; in experiment [6] (setting [8]), 98% (active); in experiment [6] (at 50.0 µM), 43.5%.
Turning to `NC1CCCCC1N.O=S(=O)([O-])CCCN1CCOCC1.O=S(=O)([O-])CCCN1CCOCC1.[Pt+4]`, the growth inhibition is -12% in experiment [1] (setting [7]); 89% (active) in experiment [1] (setting [8]); 99% (active) in experiment [1] (at 50.0 µM); -6% in experiment [2] (setting [7]); 73% (active) in experiment [2] (setting [8]); 98.9% (active) in experiment [2] (at 50.0 µM). Also, the growth inhibition in experiment [3] (setting [7]) was 0%; in experiment [3] (setting [8]), 87% (active); in experiment [3] (at 50.0 µM), 99% (active); in experiment [4] (setting [7]), -14%; in experiment [4] (setting [8]) it was 58%; in experiment [4] (at 50.0 µM), 99% (active). The growth inhibition is 10% in experiment [5] (setting [7]); 92% (active) in experiment [5] (setting [8]); 98.6% (active) in experiment [5] (at 50.0 µM); 20% in experiment [6] (setting [7]); 98% (active) in experiment [6] (setting [8]); 99.2% (active) in experiment [6] (at 50.0 µM).
